# Tests used:
# Type in all cases: functional
# Plasmodium falciparum [1] = experiment: GSK_TCMDC: Inhibition of Plasmodium falciparum 3D7 in whole red blood cells, using parasite LDH activity as an index of growth. Test compounds present at 2uM
# Plasmodium falciparum [2] = experiment: GSK_TCMDC: Inhibition of Plasmodium falciparum Dd2 in whole red blood cells, using parasite LDH activity as an index of growth. Test compounds present at 2uM
# HepG2 = experiment: GSK_TCMDC: Percent inhibition of human HepG2 cell line. Test compounds present at 10uM.
structure (smiles),measurement,setting,value
Cc1nnsc1C(=O)Nc1cccc(-c2ccc(-c3nc4ccccc4[nH]3)cc2)c1,Inhibition,Plasmodium falciparum [1],100%
same,Inhibition,Plasmodium falciparum [2],58%
same,Inhibition,HepG2,48%
O=C(Nc1cccc(-c2ccc(-c3nc4cc(C(F)(F)F)ccc4[nH]3)cc2)c1)c1cccnc1,Inhibition,Plasmodium falciparum [1],100%
same,Inhibition,Plasmodium falciparum [2],97%
same,Inhibition,HepG2,73%
COc1cccc(C(O)CNc2ccnc(Nc3cccc(-c4csc(C)n4)c3)n2)c1 (stereo not drawn),Inhibition,Plasmodium falciparum [1],99%
same,Inhibition,Plasmodium falciparum [2],73%
same,Inhibition,HepG2,38%
C=CCn1c(SCC(=O)Nc2cc(C)ccc2OC)nc2sc(C)cc2c1=O,Inhibition,Plasmodium falciparum [1],100%
same,Inhibition,Plasmodium falciparum [2],86%
same,Inhibition,HepG2,6%
O=C(/C=C/c1ccc(Cl)cc1)NCCCCCN1CCCC(C(=O)Nc2ccc(Cl)cc2)C1 (stereo not drawn),Inhibition,Plasmodium falciparum [1],94%
same,Inhibition,Plasmodium falciparum [2],6%
same,Inhibition,HepG2,24%
O=C(O)C(F)(F)F.O=[N+]([O-])c1cccc(CNCC2CCN(CCc3ccccc3)CC2)c1,Inhibition,Plasmodium falciparum [1],98%
same,Inhibition,Plasmodium falciparum [2],11%
same,Inhibition,HepG2,15%
COc1ccc(-c2cnc3ccc(NCCCO)nn23)cc1OC,Inhibition,Plasmodium falciparum [1],98%
same,Inhibition,Plasmodium falciparum [2],90%
same,Inhibition,HepG2,9%
Cc1ccccc1Cc1cccc(/N=C(\N)Nc2ccc(Cl)cc2)n1,Inhibition,Plasmodium falciparum [1],91%
same,Inhibition,Plasmodium falciparum [2],56%
same,Inhibition,HepG2,48%
CCN(CC)CCNC(=O)/C(=C/C=C/c1cc2cc(Cl)c(Cl)cc2[nH]1)OC,Inhibition,Plasmodium falciparum [1],88%
same,Inhibition,Plasmodium falciparum [2],31%
same,Inhibition,HepG2,30%
O=C(Nc1ccccc1)N(Cc1ccccc1-c1cccc(CNCc2ccc3c(c2)OCO3)c1)C1CCN(Cc2ccccc2)CC1.O=C(O)C(F)(F)F,Inhibition,Plasmodium falciparum [1],100%
same,Inhibition,Plasmodium falciparum [2],64%
same,Inhibition,HepG2,35%
N=c1cc(C=Cc2ccc(O)cc2)[nH]c2ccccc12,Inhibition,Plasmodium falciparum [1],100%
same,Inhibition,Plasmodium falciparum [2],14%
same,Inhibition,HepG2,15%

# From ChEMBL document CHEMBL1157539, “Thousands of chemical starting points for antimalarial lead identification” (Nature, 2010)
